# Reference: the supplement of paper PMC8728848
# Shown is part of a subset that was picked to be rich in the strongest signals.
# How the values were obtained:
# Assay in all cases: glycan array binding signal (z-score within array); higher = stronger binding
# Conditions in all cases: glycan notation: IUPAC condensed, linker removed
# [1] = target: Fuc(a1-2)Gal(b1-3)GalNAc(b1-4)[Neu5Ac(a2-3)]Gal(b1-4)Glc
# Summary of the method: (§1)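 Glycan array binding is given as a within-array Z-score, which can be read as non-binding when negative. The arrays, 3228 of them, came from the Consortium for Functional Glycomics database and were retained only where the protein sequence was available. Z-scores were averaged across arrays of the same protein sequence at different concentrations or buffers and across linkers.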
# [2] = target: Fuc(a1-2)Gal(b1-4)GlcNAc(b1-2)Man
# Summary of the method: as §1
# [3] = target: Fuc(a1-2)Gal(b1-4)GlcNAc(b1-2)[Fuc(a1-2)Gal(b1-4)GlcNAc(b1-4)]Man(a1-3)[Fuc(a1-2)Gal(b1-4)GlcNAc(b1-2)Man(a1-6)]Man(b1-4)GlcNAc(b1-4)GlcNAc
# Summary of the method: as §1
# [4] = target: Fuc(a1-2)Gal(b1-4)GlcNAc(b1-6)GalNAc
# Summary of the method: as §1
# [5] = target: Fuc(a1-2)Gal(b1-4)[Fuc(a1-3)]GlcNAc(b1-3)Gal(b1-4)[Fuc(a1-3)]GlcNAc(b1-3)Gal(b1-4)[Fuc(a1-3)]GlcNAc
# Summary of the method: as §1
# Fuc(a1-2)Gal6S(b1-4)Glc = target: Fuc(a1-2)Gal6S(b1-4)Glc
# Summary of the method: as §1
# [6] = target: Fuc(a1-2)[Gal(a1-3)]Gal(b1-4)[Fuc(a1-3)]GlcNAc
# Summary of the method: as §1
# [7] = target: Fuc(a1-2)[GalNAc(a1-3)]Gal(b1-3)GalNAc(a1-3)[Fuc(a1-2)]Gal(b1-4)GlcNAc
# Summary of the method: as §1
# [8] = target: Fuc(a1-2)[GalNAc(a1-3)]Gal(b1-4)GlcNAc(b1-2)Man(a1-3)[Fuc(a1-2)[GalNAc(a1-3)]Gal(b1-4)GlcNAc(b1-2)Man(a1-6)]Man(b1-4)GlcNAc(b1-4)GlcNAc
# Summary of the method: as §1
# [9] = target: Fuc(a1-3)[Gal(b1-4)]GlcNAc(b1-3)Gal(b1-4)[Fuc(a1-3)]GlcNAc(b1-3)Gal(b1-4)[Fuc(a1-3)]GlcNAc
# Summary of the method: as §1
# Gal(a1-3)Gal(b1-4)Glc = target: Gal(a1-3)Gal(b1-4)Glc
# Summary of the method: as §1
# [10] = target: Gal(a1-4)Gal(b1-3)GlcNAc(b1-2)Man(a1-3)[Gal(a1-4)Gal(b1-3)GlcNAc(b1-2)Man(a1-6)]Man(b1-4)GlcNAc(b1-4)GlcNAc
# Summary of the method: as §1
# [11] = target: Gal(a1-4)Gal(b1-4)GlcNAc(b1-2)Man(a1-3)[Gal(a1-4)Gal(b1-4)GlcNAc(b1-2)Man(a1-6)]Man(b1-4)GlcNAc(b1-4)GlcNAc
# Summary of the method: as §1
# Gal(a1-6)Glc = target: Gal(a1-6)Glc
# Summary of the method: as §1
# [12] = target: Gal(b1-3)GalNAc(a1-3)[Fuc(a1-2)]Gal(b1-4)GlcNAc
# Summary of the method: as §1
# [13] = target: Gal(b1-3)GlcNAc(b1-3)Gal(b1-4)GlcNAc(b1-3)Gal(b1-4)GlcNAc(b1-2)[Gal(b1-3)GlcNAc(b1-3)Gal(b1-4)GlcNAc(b1-3)Gal(b1-4)GlcNAc(b1-6)]Man(a1-6)[Gal(b1-3)GlcNAc(b1-3)Gal(b1-4)GlcNAc(b1-3)Gal(b1-4)GlcNAc(b1-2)Man(a1-3)]Man(b1-4)GlcNAc(b1-4)[Fuc(a1-6)]GlcNAc
# Summary of the method: as §1
# [14] = target: Gal(b1-3)GlcNAc(b1-3)Gal(b1-4)GlcNAc(b1-6)[Gal(b1-3)GlcNAc(b1-3)]Gal(b1-4)Glc
# Summary of the method: as §1
# [15] = target: Gal(b1-4)GlcNAc(b1-2)Man(a1-6)[Man(a1-3)]Man(b1-4)GlcNAc(b1-4)GlcNAc
# Summary of the method: as §1
# [16] = target: Gal(b1-4)GlcNAc(b1-2)[Gal(b1-4)GlcNAc(b1-6)]Man(a1-6)[Gal(b1-4)GlcNAc(b1-2)Man(a1-3)]Man(b1-4)GlcNAc(b1-4)GlcNAc
# Summary of the method: as §1
# [17] = target: Gal(b1-4)GlcNAc(b1-3)Gal(b1-4)GlcNAc(b1-2)[Gal(b1-4)GlcNAc(b1-3)Gal(b1-4)GlcNAc(b1-6)]Man(a1-6)[Gal(b1-4)GlcNAc(b1-3)Gal(b1-4)GlcNAc(b1-2)Man(a1-3)]Man(b1-4)GlcNAc(b1-4)GlcNAc
# Summary of the method: as §1
# [18] = target: Gal(b1-4)GlcNAc(b1-3)Gal(b1-4)GlcNAc(b1-3)[Gal(b1-4)GlcNAc(b1-3)Gal(b1-4)GlcNAc(b1-6)]GalNAc
# Summary of the method: as §1
# Gal6S(b1-4)Glc = target: Gal6S(b1-4)Glc
# Summary of the method: as §1
# [19] = target: GalNAc3S(b1-4)[Fuc(a1-3)]GlcNAc
# Summary of the method: as §1
# [20] = target: GlcNAc(b1-2)[GlcNAc(b1-4)]Man(a1-3)[GlcNAc(b1-4)][GlcNAc(b1-2)Man(a1-6)]Man(b1-4)GlcNAc(b1-4)GlcNAc
# Summary of the method: as §1
# [21] = target: GlcNAc(b1-3)Gal(b1-4)GlcNAc(b1-2)Man(a1-3)[GlcNAc(b1-3)Gal(b1-4)GlcNAc(b1-2)Man(a1-6)]Man(b1-4)GlcNAc(b1-4)[Fuc(a1-6)]GlcNAc
# Summary of the method: as §1
# [22] = target: GlcNAc(b1-3)Gal(b1-4)GlcNAc(b1-2)[GlcNAc(b1-3)Gal(b1-4)GlcNAc(b1-6)]Man(a1-6)[GlcNAc(b1-3)Gal(b1-4)GlcNAc(b1-2)Man(a1-3)]Man(b1-4)GlcNAc(b1-4)GlcNAc
# Summary of the method: as §1
# [23] = target: Man(a1-2)Man(a1-6)[Man(a1-3)]Man(a1-6)[Man(a1-2)Man(a1-2)Man(a1-3)]Man(b1-4)GlcNAc(b1-4)GlcNAc
# Summary of the method: as §1
# Man(a1-3)[Man(a1-6)]Man = target: Man(a1-3)[Man(a1-6)]Man
# Summary of the method: as §1
# MurNAc(b1-4)GlcNAc = target: MurNAc(b1-4)GlcNAc
# Summary of the method: as §1
# [24] = target: Neu5Ac(a2-3)Gal(b1-3)[Fuc(a1-4)]GlcNAc(b1-3)Gal(b1-4)[Fuc(a1-3)]GlcNAc
# Summary of the method: as §1
# [25] = target: Neu5Ac(a2-3)Gal(b1-3)[GlcNAc(b1-6)]GalNAc
# Summary of the method: as §1
# [26] = target: Neu5Ac(a2-3)Gal(b1-4)GlcNAc(b1-3)Gal(b1-4)GlcNAc(b1-2)Man(a1-3)[Neu5Ac(a2-3)Gal(b1-4)GlcNAc(b1-3)Gal(b1-4)GlcNAc(b1-2)Man(a1-6)]Man(b1-4)GlcNAc(b1-4)GlcNAc
# Summary of the method: as §1
# [27] = target: Neu5Ac(a2-3)Gal(b1-4)GlcNAc(b1-3)Gal(b1-4)GlcNAc(b1-3)GalNAc
# Summary of the method: as §1
# [28] = target: Neu5Ac(a2-3)Gal(b1-4)GlcNAc6S
# Summary of the method: as §1
# [29] = target: Neu5Ac(a2-3)Gal(b1-4)[Fuc(a1-3)]GlcNAc6S
# Summary of the method: as §1
# [30] = target: Neu5Ac(a2-3)Gal6S(b1-4)GlcNAc
# Summary of the method: as §1
# [31] = target: Neu5Ac(a2-3)[Neu5Ac(a2-6)]GalNAc
# Summary of the method: as §1
# [32] = target: Neu5Ac(a2-6)Gal(b1-4)GlcNAc(b1-2)Man(a1-3)[Neu5Ac(a2-6)Gal(b1-4)GlcNAc(b1-2)Man(a1-6)]Man(b1-4)GlcNAc(b1-4)[Fuc(a1-6)]GlcNAc
# Summary of the method: as §1
# [33] = target: Neu5Ac(a2-6)Gal(b1-4)GlcNAc(b1-2)[Neu5Ac(a2-6)Gal(b1-4)GlcNAc(b1-4)]Man(a1-3)[GlcNAc(b1-4)][Neu5Ac(a2-6)Gal(b1-4)GlcNAc(b1-2)[Neu5Ac(a2-6)Gal(b1-4)GlcNAc(b1-6)]Man(a1-6)]Man(b1-4)GlcNAc(b1-4)GlcNAc
# Summary of the method: as §1
# [34] = target: Neu5Ac(a2-6)Gal(b1-4)GlcNAc(b1-3)Gal(b1-4)GlcNAc
# Summary of the method: as §1
# [35] = target: Neu5Ac(a2-6)Gal(b1-4)GlcNAc(b1-3)Gal(b1-4)GlcNAc(b1-2)Man(a1-3)[Neu5Ac(a2-6)Gal(b1-4)GlcNAc(b1-3)Gal(b1-4)GlcNAc(b1-2)Man(a1-6)]GalNAc
# Summary of the method: as §1
# [36] = target: Neu5Ac(a2-6)Gal(b1-4)GlcNAc(b1-3)Gal(b1-4)GlcNAc(b1-3)Gal(b1-4)GlcNAc(b1-2)Man(a1-3)[Neu5Ac(a2-6)Gal(b1-4)GlcNAc(b1-3)Gal(b1-4)GlcNAc(b1-3)Gal(b1-4)GlcNAc(b1-2)Man(a1-6)]GalNAc
# Summary of the method: as §1
# [37] = target: Neu5Ac(b2-6)Gal(b1-4)GlcNAc
# Summary of the method: as §1
# [38] = target: Neu5Gc(a2-8)Neu5Gc(a2-3)Gal(b1-4)GlcNAc(b1-3)Gal(b1-4)GlcNAc
# Summary of the method: as §1
binder,measurement,setting,value
"DC-Sign-R (Homo sapiens), Q9H2X3 (protein) MSDSKEPRVQQLGLLEEDPTTSGIRLFPRDFQFQQIHGHKSSTGCLGHGALVLQLLSFMLLAGVLVAILVQVSKVPSSLSQEQSEQDAIYQNLTQLKAAVGELSEKSKLQEIYQELTQLKAAVGELPEKSKLQEIYQELTRLKAAVGELPEKSKLQEIYQELTRLKAAVGELPEKSKLQEIYQELTRLKAAVGELPEKSKLQEIYQELTELKAAVGELPEKSKLQEIYQELTQLKAAVGELPDQSKQQQIYQELTDLKTAFERLCRHCPKDWTFFQGNCYFMSNSQRNWHDSVTACQEVRAQLVVIKTAEEQNFLQLQTSRSNRFSWMGLSDLNQEGTWQWVDGSPLSPSFQRYWNSGEPNNSGNEDCAEFSGSGWNDNRCDVDNYWICKKPAACFRDE",glycan array binding signal (z-score),[1],-0.074
same,glycan array binding signal (z-score),[2],1.11
same,glycan array binding signal (z-score),[3],-0.8
same,glycan array binding signal (z-score),[4],-0.508
same,glycan array binding signal (z-score),[5],-0.308
same,glycan array binding signal (z-score),Fuc(a1-2)Gal6S(b1-4)Glc,-0.528
same,glycan array binding signal (z-score),[6],0.112
same,glycan array binding signal (z-score),[7],-0.817
same,glycan array binding signal (z-score),[8],-0.72
same,glycan array binding signal (z-score),[9],-0.384
same,glycan array binding signal (z-score),Gal(a1-3)Gal(b1-4)Glc,-0.655
same,glycan array binding signal (z-score),[10],-0.125
same,glycan array binding signal (z-score),[11],-0.683
same,glycan array binding signal (z-score),Gal(a1-6)Glc,-0.326
same,glycan array binding signal (z-score),[12],1.15
same,glycan array binding signal (z-score),[13],2.5
same,glycan array binding signal (z-score),[14],-0.833
same,glycan array binding signal (z-score),[15],3
same,glycan array binding signal (z-score),[16],-0.33
same,glycan array binding signal (z-score),[17],3.03
same,glycan array binding signal (z-score),[18],0.59
same,glycan array binding signal (z-score),Gal6S(b1-4)Glc,-0.744
same,glycan array binding signal (z-score),[19],-0.794
same,glycan array binding signal (z-score),[20],2.91
same,glycan array binding signal (z-score),[21],0.094
same,glycan array binding signal (z-score),[22],2.48
same,glycan array binding signal (z-score),[23],-0.019
same,glycan array binding signal (z-score),Man(a1-3)[Man(a1-6)]Man,-0.857
same,glycan array binding signal (z-score),MurNAc(b1-4)GlcNAc,0.448
same,glycan array binding signal (z-score),[24],-0.503
same,glycan array binding signal (z-score),[25],2.7
same,glycan array binding signal (z-score),[26],1.11
same,glycan array binding signal (z-score),[27],2.49
same,glycan array binding signal (z-score),[28],-0.795
same,glycan array binding signal (z-score),[29],-0.531
same,glycan array binding signal (z-score),[30],-0.255
same,glycan array binding signal (z-score),[31],0.964
same,glycan array binding signal (z-score),[32],-0.156
same,glycan array binding signal (z-score),[33],3.11
same,glycan array binding signal (z-score),[34],-0.464
same,glycan array binding signal (z-score),[35],4.44
same,glycan array binding signal (z-score),[36],2.81
same,glycan array binding signal (z-score),[37],3.63
same,glycan array binding signal (z-score),[38],1.55
